Data published in PubChem BioAssay (Tox21).
Results filed as inconclusive are left out. The source made the active and inactive calls. Unless noted, the call rests on the fitted dose curve; in most records, active means well fitted curve in the direction sought with a large enough effect in the repeat runs; inconclusive means weak or mixed curves; inactive means no such curve, though single readings can be large; an effect the other way counts as inactive or inconclusive.

Key:
[1] = qHTS assay to test for compound auto fluorescence at 535 nm (green) in HEK293 cells (AID 720680)
[2] = qHTS assay to test for compound auto fluorescence at 460 nm (blue) in HEK293 cell free culture (AID 720681)
In short: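 Blue fluorescence (Ex 405/Em 460 nm, triamterene-equivalent) was read immediately after pin transfer of compound or DMSO into medium (DMEM, 10% FBS) without cells.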

[3] = qHTS assay to test for compound auto fluorescence at 535 nm (green) in HEK293 cell free culture (AID 720682)
In short: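 Green-channel intensity (Ex/Em 485/535 nm) was recorded from compound-treated wells containing only DMEM with 10% FBS. Fluorescein provided the equivalency standard.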

[4] = qHTS assay to test for compound auto fluorescence at 590 nm (red) in HEK293 cell free culture (AID 720683)
In short: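 Red-channel autofluorescence of compounds in culture medium (DMEM, 10% FBS), no cells, measured at 540/590 nm. Rose Bengal sodium is the reference fluorophore for equivalence.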

[5] = qHTS assay to test for compound auto fluorescence at 590 nm (red) in HepG2 cell free culture (AID 720684)
In short: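 No cells present: MEM + 10% FBS only. Compound pinned in, red label read (540/590 nm). Activity = fluorescence equivalent to Rose Bengal sodium.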

[6] = qHTS assay to test for compound auto fluorescence at 460 nm (blue) in HepG2 cell free culture (AID 720685)
In short: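 Cell-free plates of MEM plus 10% FBS received 23 nL compound or DMSO vehicle; blue-channel (405/460 nm) intensity scored against triamterene as reference fluorophore.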

[7] = qHTS assay to test for compound auto fluorescence at 535 nm (green) in HepG2 cell free culture (AID 720686)
[8] = qHTS assay to test for compound auto fluorescence at 460 nm (blue) in HepG2 cells (AID 720687)
In short: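 Blue-channel autofluorescence (Ex/Em 405/460 nm, triamterene-equivalent) was measured after 1 hr compound exposure at 37 C, 5% CO2. Cells were HepG2, plated overnight at 37 C in MEM plus 10% FBS.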

[9] = target: Glucocorticoid receptor (Homo sapiens) (UniProt P04150); experiment: qHTS assay to identify small molecule agonists of the glucocorticoid receptor (GR) signaling pathway (AID 720691; active means well fitted activation curve with a large enough effect in the signal ratio in the repeat runs, not every such curve was filed as active; the % refers to the signal ratio)
In short: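 A HeLa cervical cancer line expressing GR and a glucocorticoid response element-driven beta-lactamase gene is treated with compounds for 18 h; LiveBLAzer B/G FRET substrate is then applied and fluorescence read.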

[10] = qHTS assay to identify small molecule antagonists of the glucocorticoid receptor (GR) signaling pathway - cell viability counter screen (AID 720693); further: nearly all actives have a fitted effect of over 55% in size
[11] = qHTS assay for identifying genotoxic compounds that show differential cytotoxicity against isogenic chicken DT40 cell lines with known DNA damage response pathways - wild type cell line (AID 743012); further: nearly all actives have a fitted effect of over 60% in size; further: potency means the concentration at half of the fitted maximal effect
In short: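 300 wt DT40 cells/well; cpd (DMSO) pintool-transferred after ~0.5 h at 37 C/5% CO2; 40 h incubation; CellTiter-Glo added, 30 min RT; luminescence read.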

[12] = qHTS assay for identifying genotoxic compounds that show differential cytotoxicity against isogenic chicken DT40 cell lines with known DNA damage response pathways - Rev3 mutant cell line (AID 743014); further: nearly all actives have a fitted effect of over 55% in size
[13] = qHTS assay for identifying genotoxic compounds that show differential cytotoxicity against isogenic chicken DT40 cell lines with known DNA damage response pathways - Rad54/Ku70 mutant cell line (AID 743015); further: nearly all actives have a fitted effect of over 60% in size; further: potency means the concentration at half of the fitted maximal effect
[14] = qHTS assay to identify small molecule antagonists of the androgen receptor (AR) signaling pathway - cell viability counter screen (AID 743033; further: nearly all actives have a fitted effect of over 45% in size)
[15] = qHTS assay to identify small molecule antagonists of the androgen receptor (AR) signaling pathway using the MDA cell line - cell viability counter screen (AID 743041; further: nearly all actives have a fitted effect of over 45% in size)
In short: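 Using the breast carcinoma line MDA-kb2 AR-luc, test chemicals were co-incubated with R1881 for 16 h; CellTiter-Fluor reagent, added at 15.5 h, provided a fluorescence measure of live cells.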

[16] = target: Glucocorticoid receptor (Homo sapiens) (UniProt P04150); experiment: qHTS assay to identify small molecule antagonists of the glucocorticoid receptor (GR) signaling pathway (AID 720692; active means well fitted inhibition curve with a large enough effect in the signal ratio in the repeat runs, not every such curve was filed as active; the % refers to the signal ratio)
In short: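 GRE-bla HeLa line, dex-stimulated (5 nM final). Compound exposure 18 h, 37 C. Beta-lactamase FRET read after 2 h RT substrate.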

[17] = target: Androgen receptor (Homo sapiens) (UniProt P10275); experiment: qHTS assay to identify small molecule antagonists of the androgen receptor (AR) signaling pathway (AID 743035; active means well fitted inhibition curve with a large enough effect in the signal ratio in the repeat runs, not every such curve was filed as active; the % refers to the signal ratio)
In short: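 In this cell-based reporter screen, compounds were tested in concentration series against R1881-activated HEK293 cells expressing beta-lactamase under UAS control; after 16 h at 37C, FRET substrate was added and fluorescence read 2 h later.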

[18] = target: Androgen receptor (Homo sapiens) (UniProt P10275); experiment: qHTS assay to identify small molecule agonists of the androgen receptor (AR) signaling pathway using the MDA cell line (AID 743040; further: nearly all actives have a fitted effect of over 20% in size)
In short: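 Stable MMTV-luciferase reporter in MDA-kb2 cells; note the promoter carries GR as well as AR response elements. 16 h compound treatment, 37C, 0% CO2; ONE-Glo luminescence endpoint.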

[19] = target: Androgen receptor (Homo sapiens) (UniProt P10275); experiment: qHTS assay to identify small molecule antagonists of the androgen receptor (AR) signaling pathway using the MDA cell line (AID 743042; further: nearly all actives have a fitted effect of over 55% in size)
In short: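 Antagonist mode: compounds plus R1881 agonist added to MDA-kb2 AR-luc cells, incubated 16 h at 37C. Luciferase reporter luminescence quantified, with multiplexed CellTiter-Fluor readout for cell viability.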
On the % scale 0 is the no-effect control and ±100 the full control effect.

Chain of Glucocorticoid receptor (Homo sapiens) (P04150 whole entry, looked up): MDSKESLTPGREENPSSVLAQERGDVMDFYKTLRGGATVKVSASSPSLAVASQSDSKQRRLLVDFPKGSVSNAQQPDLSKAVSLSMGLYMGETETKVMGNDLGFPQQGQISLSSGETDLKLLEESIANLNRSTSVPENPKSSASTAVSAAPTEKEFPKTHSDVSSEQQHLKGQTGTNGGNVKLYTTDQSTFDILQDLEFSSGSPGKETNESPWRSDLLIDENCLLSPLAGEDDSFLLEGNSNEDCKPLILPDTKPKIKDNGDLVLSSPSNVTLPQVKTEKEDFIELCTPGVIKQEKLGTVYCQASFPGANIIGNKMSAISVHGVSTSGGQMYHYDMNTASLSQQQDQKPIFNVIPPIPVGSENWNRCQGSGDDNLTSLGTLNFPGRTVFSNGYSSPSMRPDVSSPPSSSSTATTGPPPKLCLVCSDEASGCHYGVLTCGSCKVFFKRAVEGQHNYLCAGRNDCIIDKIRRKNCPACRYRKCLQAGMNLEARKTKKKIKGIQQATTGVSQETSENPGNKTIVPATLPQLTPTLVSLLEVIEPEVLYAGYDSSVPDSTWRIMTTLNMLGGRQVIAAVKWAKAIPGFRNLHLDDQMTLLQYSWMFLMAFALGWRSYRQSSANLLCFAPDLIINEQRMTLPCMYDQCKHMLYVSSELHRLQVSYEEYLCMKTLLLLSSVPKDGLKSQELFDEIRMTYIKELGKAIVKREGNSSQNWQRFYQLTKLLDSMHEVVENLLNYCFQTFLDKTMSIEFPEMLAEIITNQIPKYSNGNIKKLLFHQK
Chain of Androgen receptor (Homo sapiens) (P10275 whole entry, looked up): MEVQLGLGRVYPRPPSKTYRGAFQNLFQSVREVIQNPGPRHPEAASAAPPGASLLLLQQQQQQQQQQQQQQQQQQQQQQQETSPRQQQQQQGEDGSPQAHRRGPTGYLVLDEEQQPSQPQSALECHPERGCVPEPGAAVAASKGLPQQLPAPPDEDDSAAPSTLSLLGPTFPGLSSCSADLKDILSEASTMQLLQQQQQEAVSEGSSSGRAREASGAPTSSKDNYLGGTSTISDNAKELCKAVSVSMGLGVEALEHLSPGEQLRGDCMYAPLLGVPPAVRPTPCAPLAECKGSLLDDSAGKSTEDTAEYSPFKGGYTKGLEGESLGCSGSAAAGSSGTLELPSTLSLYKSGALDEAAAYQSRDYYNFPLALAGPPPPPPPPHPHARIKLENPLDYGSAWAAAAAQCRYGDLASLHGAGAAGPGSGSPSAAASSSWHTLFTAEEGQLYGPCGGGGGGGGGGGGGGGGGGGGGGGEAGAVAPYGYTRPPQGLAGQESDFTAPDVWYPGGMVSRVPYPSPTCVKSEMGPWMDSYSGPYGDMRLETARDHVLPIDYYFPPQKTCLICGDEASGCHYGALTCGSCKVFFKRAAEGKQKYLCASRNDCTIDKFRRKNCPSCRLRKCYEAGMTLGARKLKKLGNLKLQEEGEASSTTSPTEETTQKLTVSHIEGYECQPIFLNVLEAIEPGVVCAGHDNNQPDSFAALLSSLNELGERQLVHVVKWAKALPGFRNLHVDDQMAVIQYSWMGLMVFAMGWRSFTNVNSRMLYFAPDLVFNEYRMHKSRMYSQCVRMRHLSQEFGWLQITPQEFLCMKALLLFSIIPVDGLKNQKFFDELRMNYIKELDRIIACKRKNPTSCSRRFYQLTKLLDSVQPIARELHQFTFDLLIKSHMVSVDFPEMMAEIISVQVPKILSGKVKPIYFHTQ

Cc1ccc(C)c(N)c1
inactive: outcome [1] | outcome [2] | outcome [3] | outcome [4] | outcome [5] | outcome [6] | outcome [7] | outcome [8] | Potency [9] | outcome [10] | Potency [11] | Potency [12] | Potency [13] | outcome [14] | Potency [15]

OCc1ccccc1O
inactive: outcome [1] | outcome [2] | outcome [3] | outcome [4] | outcome [5] | outcome [6] | outcome [7] | outcome [8] | Potency [9] | Potency [16] | outcome [10] | Potency [12] | Potency [15]

C=CCCCCCCCCO
inactive: outcome [1] | outcome [2] | outcome [3] | outcome [4] | outcome [5] | outcome [6] | outcome [7] | outcome [8] | Potency [9] | outcome [10] | Potency [11] | Potency [12] | Potency [13] | Potency [15]

CCOC(=O)NCCC[Si](OCC)(OCC)OCC
inactive: outcome [1] | outcome [2] | outcome [3] | outcome [4] | outcome [5] | outcome [6] | outcome [7] | outcome [8] | Potency [9] | outcome [10] | Potency [11] | Potency [12] | Potency [13] | outcome [14] | Potency [15]

FC(F)(F)C(Cl)(Cl)Cl
inactive: outcome [1] | outcome [2] | outcome [3] | outcome [4] | outcome [5] | outcome [6] | outcome [7] | outcome [8] | outcome [10] | Potency [11] | Potency [12] | Potency [13] | outcome [14]

CCCCCCC
inactive: outcome [1] | outcome [2] | outcome [3] | outcome [4] | outcome [5] | outcome [6] | outcome [7] | outcome [8] | Potency [9] | outcome [10] | Potency [12] | outcome [14] | Potency [15]

CC/C=C\CCOC(=O)CCCCC
inactive: outcome [1] | outcome [2] | outcome [3] | outcome [4] | outcome [5] | outcome [6] | outcome [7] | outcome [8] | outcome [10] | Potency [11] | Potency [12] | Potency [13] | outcome [14]

CN(CC1(C)CCCO1)S(=O)(=O)c1ccc(Cl)c(S(N)(=O)=O)c1 (stereo not drawn)
inactive: outcome [1] | outcome [2] | outcome [3] | outcome [4] | outcome [5] | outcome [6] | outcome [7] | outcome [8] | outcome [10] | Potency [11] | Potency [12] | Potency [13] | outcome [14] | Potency [15]

Clc1cccc(-c2cc(Cl)cc(Cl)c2)c1
inactive: outcome [1] | outcome [2] | outcome [3] | outcome [4] | outcome [5] | outcome [6] | outcome [7] | outcome [8] | outcome [10] | Potency [11] | Potency [12] | Potency [13] | outcome [14]

CC(C)O
inactive: outcome [1] | outcome [2] | outcome [3] | outcome [4] | outcome [5] | outcome [6] | outcome [7] | outcome [8] | outcome [10] | Potency [11] | Potency [12] | outcome [14] | Potency [15]

Cc1c[nH]c(=S)[nH]c1=O
inactive: outcome [1] | outcome [2] | outcome [3] | outcome [4] | outcome [5] | outcome [6] | outcome [7] | outcome [8] | outcome [10] | Potency [12] | Potency [13]

CCN(CC)CC1CCCCN1CC(=O)N1c2ccccc2C(=O)Nc2cccnc21 (stereo not drawn)
inactive: outcome [1] | outcome [2] | outcome [3] | outcome [4] | outcome [5] | outcome [6] | outcome [7] | outcome [8] | outcome [10] | Potency [11] | Potency [12] | Potency [13] | outcome [14] | Potency [15]

O=C1N(c2ccccc2)c2ccccc2C1(Cc1ccncc1)Cc1ccncc1
inactive: outcome [1] | outcome [2] | outcome [3] | outcome [4] | outcome [5] | outcome [6] | outcome [7] | outcome [8] | Potency [9] | outcome [10] | Potency [13] | outcome [14] | Potency [15]

O=C1CCCCCCCCCCC(=O)OCCO1
inactive: outcome [1] | outcome [2] | outcome [3] | outcome [4] | outcome [5] | outcome [6] | outcome [7] | outcome [8] | Potency [16] | outcome [10] | Potency [11] | Potency [12] | Potency [13] | outcome [14] | Potency [15]

FC(F)(F)c1ccccc1
inactive: outcome [1] | outcome [2] | outcome [3] | outcome [4] | outcome [5] | outcome [6] | outcome [7] | outcome [8] | outcome [10] | Potency [12] | Potency [13] | outcome [14]

COc1cc2c(cc1N)oc1ccccc12
inactive: outcome [1] | outcome [2] | outcome [3] | outcome [4] | outcome [5] | outcome [6] | outcome [7] | outcome [8] | Potency [9] | outcome [10] | outcome [14] | Potency [15]
active: Potency [13] 62.4 µM

CC1=C(CC(=O)O)c2cc(F)ccc2/C1=C\c1ccc(S(C)(=O)=O)cc1
inactive: outcome [1] | outcome [2] | outcome [3] | outcome [4] | outcome [5] | outcome [6] | outcome [7] | outcome [8] | outcome [10] | Potency [12] | Potency [13] | outcome [14] | Potency [17] | Potency [18] | Potency [15] | outcome [19]

CCOC(=O)C(Br)c1ccccc1 (stereo not drawn)
inactive: outcome [1] | outcome [2] | outcome [3] | outcome [4] | outcome [5] | outcome [6] | outcome [7] | outcome [8] | outcome [10] | Potency [11] | Potency [15]

COc1ccccc1N1CCN(CCCNc2cc(=O)n(C)c(=O)n2C)CC1
inactive: outcome [1] | outcome [2] | outcome [3] | outcome [4] | outcome [5] | outcome [6] | outcome [7] | outcome [8] | outcome [10] | Potency [11] | Potency [12] | outcome [14]

O=CCCc1ccccc1
inactive: outcome [1] | outcome [2] | outcome [3] | outcome [4] | outcome [5] | outcome [6] | outcome [7] | outcome [8] | outcome [10] | Potency [11] | outcome [14]

CC(C)NC[C@@H](O)COc1cccc2ccccc12
active: Potency [11] 26.6 µM
inactive: outcome [1] | outcome [2] | outcome [3] | outcome [4] | outcome [5] | outcome [6] | outcome [7] | outcome [8] | outcome [10] | Potency [15]

CC(=O)OC1C2(C)CCC(C2)C1(C)C (stereo not drawn)
inactive: outcome [1] | outcome [2] | outcome [3] | outcome [4] | outcome [5] | outcome [6] | outcome [7] | outcome [8] | Potency [9] | outcome [10] | Potency [12] | outcome [14] | Potency [15]

CCC1(C)NC(=O)NC1=O (stereo not drawn)
inactive: outcome [1] | outcome [2] | outcome [3] | outcome [4] | outcome [5] | outcome [6] | outcome [7] | outcome [8] | outcome [10] | Potency [11] | Potency [12] | Potency [13]

O=Cc1ccc(F)c(Br)c1
inactive: outcome [1] | outcome [2] | outcome [3] | outcome [4] | outcome [5] | outcome [6] | outcome [7] | outcome [8] | outcome [10] | Potency [11] | Potency [12] | outcome [14]

CCCCNc1cc(C(=O)O)cc(S(N)(=O)=O)c1Oc1ccccc1
inactive: fluorescence, % of fluorescein [1] -0.0725% [at 18.6 µM] | fluorescence, % of fluorescent control [2] -0.0083% [at 18.6 µM] | activity change [3] -0.0379% [at 18.6 µM] | fluorescence, % of fluorescent control [4] -0.0094% [at 18.6 µM] | fluorescence, % of Rose Bengal [5] 0.449% [at 18.6 µM] | fluorescence, % of fluorescent control [6] -0.0399% [at 18.6 µM] | fluorescence, % of fluorescein control [7] 0.0191% [at 18.6 µM] | fluorescence, % of fluorescent control [8] -0.0058% [at 18.6 µM] | outcome [10] | Potency [11] | Potency [12] | Potency [13] | outcome [14]

OCCN1CCN(CCO)CC1
inactive: outcome [1] | outcome [2] | outcome [3] | outcome [4] | outcome [5] | outcome [6] | outcome [7] | outcome [8] | Potency [9] | outcome [10] | Potency [12] | outcome [14] | Potency [15]
